According to ChEMBL document CHEMBL1157539, “Thousands of chemical starting points for antimalarial lead identification” (Nature, 2010):

Tests used:
Format in all cases: functional
Plasmodium falciparum [1] = assay: GSK_TCMDC: Inhibition of Plasmodium falciparum 3D7 in whole red blood cells, using parasite LDH activity as an index of growth. Test compounds present at 2uM
Plasmodium falciparum [2] = assay: GSK_TCMDC: Inhibition of Plasmodium falciparum Dd2 in whole red blood cells, using parasite LDH activity as an index of growth. Test compounds present at 2uM
HepG2 = assay: GSK_TCMDC: Percent inhibition of human HepG2 cell line. Test compounds present at 10uM.

Compound | Inhibition (Plasmodium falciparum [1]) [%] | Inhibition (Plasmodium falciparum [2]) [%] | Inhibition (HepG2) [%]
COc1ccc(C2CC(c3cccs3)=NN2C(=O)c2ccccc2)cc1OC (stereo unspecified) | 99 | 83 | 5
Cc1ccc(NC(=O)c2ccc(CN3CCCN(Cc4cccc(Cl)c4)CC3)cc2)cc1C.O=C(O)C(F)(F)F | 84 | 18 | 41
c1ccc(CNc2nc(NCCc3c[nH]cn3)nc(NCc3cccc4ccccc34)n2)cc1 | 91 | 1 | 9
COc1ccc(-c2onc(C(F)(F)F)c2-c2ccc(Br)cc2)c(O)c1 | 99 | 77 | 7
Br.CC1(C)N=C(N)N=C(N)N1OCCCOc1cccc(C(=O)O)c1 | 94 | 96 | 73
CCc1cccc(NC(=O)c2ccc(CN3CCCN(CC4CCCCC4)CC3)cc2)c1.O=C(O)C(F)(F)F | 84 | 36 | 44
OC(CNc1ccnc(Nc2ccc(Cl)cc2)n1)c1ccccc1C(F)(F)F (stereo unspecified) | 98 | 28 | 22
Cc1cc2nc(-c3cccc(C(=O)NC4CCN(Cc5ccccc5)CC4)c3)[nH]c2cc1C | 100 | 13 | 32
COc1ccc(-c2nc3c(NCc4ccccc4)nccc3[nH]2)c(OC)c1 | 99 | 21 | 16
CC(C)c1ccc(NC(=O)c2cccc(CN3CCCN(Cc4cccc(C#N)c4)CC3)c2)cc1.O=C(O)C(F)(F)F | 93 | 15 | 48
Cl.NC1=NC2(CCCC2)N(c2ccc(Cl)cc2)C(N)=N1 | 97 | 0 | 0
Fc1cccc(C=NN=c2cc[nH]c3ccccc23)c1 | 100 | 72 | 3
CCCCCCCC1CC(CC(=O)Nc2ccnc3ccc(OC)cc23)CN1 (stereo unspecified) | 90 | 58 | 22
O=C(NC1CCN(c2ccnc3ccccc23)C1)c1ccc(OC(F)(F)F)cc1.O=C(O)C(F)(F)F (stereo unspecified) | 89 | 68 | 35
CN(C)c1cc(NN=Cc2cc(Cl)ccc2O)nc(N(C)C)n1 | 98 | 98 | 3
COc1ccc2ncc(F)c(CCN3CC[C@H](NCc4cc(C#N)c5c(c4)OCCO5)[C@H](O)C3)c2c1 | 96 | 47 | 51
CCOC(=O)C(C(C)=O)C(c1ccccc1)C(C(C)=O)C(=O)OCC (stereo unspecified) | 95 | 14 | 6
CC1CCN(C(=O)CSc2nc(-c3ccc(C(C)C)cc3)no2)CC1 | 98 | 84 | 0
Cc1ccccc1C1CCN(c2ccc(NC(=O)c3ccc(Cl)nc3)cc2)CC1.O=C(O)C(F)(F)F | 92 | 82 | 43
CC1CCCC(C)N1C[C@@H](O)CNS(=O)(=O)c1cccc(C(F)(F)F)c1.Cl (stereo partly specified) | 99 | 2 | 4
CCN1CCC(N(Cc2ccc(-c3ccc(C(F)(F)F)cc3)cc2)C(=O)Cn2c(CCc3cccc(F)c3F)cc(=O)c3ccccc32)C1.O=C(O)C(O)C(O)C(=O)O (stereo unspecified) | 93 | 84 | 43

Compound | Inhibition (Plasmodium falciparum [1]) [%] | Inhibition (Plasmodium falciparum [2]) [%] | Inhibition (HepG2) [%]
CCOc1ccc2ccccc2c1CNCCCCCCNCc1c(OCC)ccc2ccccc12.CS(=O)(=O)O | 100 | 89 | 100
COc1cccc(NC(=O)Cn2c(C)c(C(=O)C(F)(F)F)c3ccccc32)c1 | 97 | 94 | 2
CC(=O)c1ccc(NC(=O)C2c3ccccc3C(=O)N(CC(C)C)C2c2cccs2)cc1 (stereo unspecified) | 99 | 51 | 13
Cc1cccc2nc(-c3ccc(-c4cccc(NC(=O)c5cnn6cccnc56)c4)cc3)[nH]c12 | 91 | 29 | 100
CCc1cn(C)c2c(N3CCCC3=O)cc(C(=O)N[C@@H](Cc3ccccc3)[C@H](O)CNCc3cccc(OC)c3)cc12 | 96 | 97 | 7
COc1ccccc1NC(=O)Nc1ccc(-c2ccc(-c3nc4cc(C(F)(F)F)ccc4[nH]3)cc2)cc1 | 100 | 61 | 52
COc1ccccc1CCCN1C(=O)C(c2ccccc2)(c2ccccc2)N=C1N.O=C(O)C(F)(F)F | 99 | 99 | 49
CCCNCc1ccc(-c2ccc(CN(CCOC)C(=O)/C=C/c3ccccc3C)cc2)nc1.O=C(O)C(F)(F)F | 95 | 39 | 13
CC(C)(C)NS(=O)(=O)c1cc(C(=O)N2CCC(CCN3CCC(C(=O)c4ccc(F)cc4)CC3)(c3cccc(F)c3)CC2)c(Cl)cc1F | 99 | 99 | 0
Cc1ccc(NC(=O)NC2CCN(CCCCCNC(=O)/C=C/c3ccc(Cl)c(Cl)c3)CC2)cc1 | 100 | 19 | 41
O=C(/C=C/c1ccc(Cl)c(Cl)c1)N1CCC(NCc2ccc3[nH]ccc3c2)CC1 | 97 | 1 | 44
COc1cc2nccc(Nc3ccc(Oc4ccccc4)cc3)c2cc1OC.Cl | 100 | 99 | 13
Cc1ccc(N2C(=O)C3C(C2=O)C2(c4ccccc4)C(=O)C3(c3ccccc3)C(c3ccccc3)=C2c2ccccc2)cc1 (stereo unspecified) | 92 | 96 | 17
CC(C)CC1(C(=O)OC(C)(C)C)CC(C(=O)OC(C)(C)C)C(c2cccs2)N1C(=O)c1ccc(C(C)(C)C)cc1 (stereo unspecified) | 100 | 100 | 21
Cl.c1ccc(Oc2ccc(Nc3nncc4ccccc34)cc2)cc1 | 86 | 82 | 20
CCOC(=O)CCCOc1c(OC)cc(Cc2cnc(N)nc2N)cc1OC | 96 | 7 | 10
CNC(=O)Cc1ccc(C(=O)Nc2cccc(-c3cccc(-c4nc5cc(C(F)(F)F)ccc5[nH]4)c3)c2)cc1 | 95 | 37 | 40
CN(C)C(=O)CN1CCN(c2ncnc(N3CCc4c([nH]c5ccccc45)[C@@H]3c3ccc4c(c3)CCO4)n2)CC1 | 99 | 98 | 12
Cc1cc(N[C@@H](Cc2ccccc2)C(=O)NCCOc2ccccc2)nc(NCCOc2ccccc2)n1.O=C(O)C(F)(F)F | 98 | 24 | 0
COc1ccc2nc3cc(Cl)ccc3c(NCCCCN)c2c1.Cl | 100 | 62 | 52
O=C(Nc1cc(Cl)cc(Cl)c1)N[C@H]1CCN(CCCCCNC(=O)C2CC2c2ccc(Cl)c(Cl)c2)C1 (stereo partly specified) | 99 | 0 | 49

Compound | Inhibition (Plasmodium falciparum [1]) [%] | Inhibition (Plasmodium falciparum [2]) [%] | Inhibition (HepG2) [%]
Cc1ccc(S(=O)(=O)N2CCCN(C(=O)c3cc(-c4ccccc4)[nH]n3)CC2)cc1 | 96 | 93 | 11
Cc1c(C(=O)Nc2cc(Sc3ccc(F)cc3)cc([N+](=O)[O-])c2)sc2ncn(Cc3cccc(F)c3)c(=O)c12 | 100 | 53 | 0
CCCCCCNc1c2ccccc2nc2ccccc12.Cl | 97 | 32 | 24
CCOC(=O)c1cnc2c(OC)cc(OC)c(Cl)c2c1Nc1ccccc1 | 99 | 100 | 13
COc1cc2nc(NCC3CCN(C(=O)c4ccc(-c5ccc(C(=O)N(C)C)cc5C)cc4)CC3)nc(N)c2cc1OC | 100 | 34 | 2
CC(C)C(C(=O)n1cc2c(ccc3nc(N)nc(N)c32)n1)C(C)C | 98 | 49 | 58
N#CC(c1ccc(F)cc1)c1ccc2c(C(F)(F)F)cc(C(F)(F)F)nc2n1 (stereo unspecified) | 97 | 89 | 9
c1ccc2cc3c(Nc4ccc(N5CCCCC5)cc4)ccnc3cc2c1 | 100 | 36 | 21
O=C(c1cccc(-c2ccc(-c3nc4cc(F)ccc4[nH]3)s2)c1)N1CCCCC1CN1CCC(O)C1 (stereo unspecified) | 100 | 85 | 23
CCC1(C)N=C(N)N=C(N)N1c1ccccc1.Cl (stereo unspecified) | 98 | 0 | 6
O=C(NCCCNc1ccnc2cc(Cl)ccc12)c1ccccc1F | 100 | 97 | 18
COc1cc2nc(N3CCN(C(=O)c4ccc(N(C(=O)OC(C)(C)C)C(=O)OC(C)(C)C)cc4)CC3)nc(N)c2cc1OC | 96 | 19 | 12
COc1ccc(CC(=O)NC(CCCN2CCC(c3ccccc3)CC2)c2ccc(Cl)c(Cl)c2)cc1OC (stereo unspecified) | 82 | 57 | 28
COc1cc2c(cc1OC)CN(CCCCNC(=O)c1ccc(NC(=O)c3cc(Cl)cc(Cl)c3)cc1)CC2 | 99 | 75 | 19
O=C(NCc1ccccc1)C1Cc2c([nH]c3ccc(Br)cc23)C2(CCN(Cc3ccccc3)CC2)N1 (stereo unspecified) | 98 | 70 | 15
CCCCNCc1ccc(-c2nc(CN(CCCn3ccnc3)C(=O)C3COc4ccccc4O3)cs2)cc1.O=C(O)C(F)(F)F (stereo unspecified) | 93 | 8 | 6
CN1CCCN(c2ccnc3cc4c(cc23)N(C(=O)c2ccc(C(F)(F)F)cc2)CC4)CC1.Cl | 100 | 63 | 10
Cc1csc(-c2nc(NCc3cccnc3)ncc2-c2ccsc2)n1 | 87 | 74 | 0
CCCN(CCC)CCCOc1ccc(C(=O)c2c(-c3ccc(OCCCN(CCC)CCC)cc3)oc3ccc(Cl)cc23)cc1.Cl | 96 | 95 | 100
Cl.O=C(NCCCCN1CCC(c2ccc3c(c2O)CCCC3)CC1)c1ccc(NC(=O)c2ccc(Cl)cc2)cc1 | 100 | 100 | 99
